# Experimental data reported in the supplement of paper PMC6555819.
# How the values were obtained:
# Assay in all cases: PBM binding z-score (relative to random genomic background probes); higher = stronger binding; sequences stand for … in GC…GCGATTGACAGCGTAGAATGAAGG
# [1] = system: RARb homodimer (NR concentration 270 nM)
# Summary of the method: (§1)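 Antibodies against each partner of ligand-free nuclear receptor dimers (one per run) detected binding on custom Agilent 4×180K protein-binding microarrays after 1 h incubation. The double-stranded probes had 34-nt variable regions carrying direct-repeat seeds, single-nucleotide variants, half-site ablations and random human genomic background sequences. Binding z-scores, from regression-normalized fluorescence, use the random background probes as reference.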
# [2] = system: RARg:RXRa (NR concentration 270 nM, RXRa partner concentration 90 nM)
# Summary of the method: as §1
# [3] = system: RARg homodimer (NR concentration 270 nM)
# Summary of the method: as §1
# [4] = system: RXRa DBDmut IVT, anti-RXR (DBD mutation: RXRa K156A/R161A, NR concentration 90 nM)
# Summary of the method: as §1
# [5] = system: RXRa homodimer (NR concentration 180 nM)
# Summary of the method: as §1
# [6] = system: THRa:RXRa (NR concentration 90 nM, RXRa partner concentration 90 nM)
# Summary of the method: as §1
# [7] = system: THRa homodimer (NR concentration 90 nM)
# Summary of the method: as §1
# [8] = system: VDR homodimer (NR concentration 270 nM)
# Summary of the method: as §1
Sequence,PBM binding z-score [1],PBM binding z-score [2],PBM binding z-score [3],PBM binding z-score [4],PBM binding z-score [5],PBM binding z-score [6],PBM binding z-score [7],PBM binding z-score [8]
GCTCGGAGGACAAGGTCTGAGCTTTGTCCGTAGA,0.301,-0.104,0.27,-0.359,-0.785,0.705,-0.422,-0.592
TCATATAGGTAAATGCTAGGTGAAAGTCCGATCT,0.629,0.482,0.503,1.42,0.567,1.39,0.441,0.42
AGAACGAGCGCAATGAGTTGATAGCACGGGTGGC,-0.96,-0.134,-0.287,-0.213,-0.0749,-0.609,-1.01,0.00307
GCTCGGAGGAAAAGGTCAGAGCTTTGTCCGTAGA,4,4.34,4.89,-0.162,4.74,2.22,-0.291,-0.277
GCTTGTAGATCAAGGTTAATAAAGACTAAGCTAA,0.0389,0.0476,0.168,-0.167,0.452,1,-0.489,-0.152
TGTCAAAGTTCAACGGTAACGTAAGTATCCACAC,3.79,5.69,6.35,4.26,5.2,1.98,-0.415,3.5
GCTTACGGGTCAAAGGTTATAGCTTGAATAGAAT,3.13,6.69,4.63,2.37,8.87,3.57,-0.0839,1.45
CGAACGAGGGCATGAGTTAATAGCAAATGCCGAT,0.53,1.2,1.61,2.14,0.895,1.13,-0.42,1.02
GCGACTGGGGCAAAGCAGGTTACGATAAGGTTGG,1.04,0.351,0.644,-0.265,0.354,2.97,0.0259,-0.24
TCTTGTAGATCAAGCAGCTTAAGAAAGCCTGAGT,-0.672,-0.336,-0.59,0.402,-0.293,-0.48,-0.676,-0.394
TTACCAGGGTGAAGGTCGTTGATCCCTCTGTAGA,1.74,1.16,0.774,-0.374,2.14,1.84,0.461,0.856
CGAACTAGGTCAGCCAGGACAGTGAATACATTGA,2.65,3.04,4.54,1.2,1.54,3.12,1.45,0.353
CCGACTGGGGCATAAGCTTACCATAAGCCAGCCC,-0.773,-0.376,-0.313,0.074,-0.312,-0.645,-1.06,-0.947
AGGCAAAGTTCATCTAGGTAACGTAAGATATGCT,3.56,5.33,5.75,4.59,4.37,3.18,0.436,4.85
ATCTCTAGGCAAAGTTCAGTGAAAGATCGATAGA,2.14,1.79,2.42,1.24,1.06,0.452,-0.26,1.48
CGTCCATGGTCATAGGAGGTCAGTGAAGACAGAT,3.47,2.87,2.8,0.0145,2.18,3.83,0.621,1.16
CCTACTGGTCCACGAAAGGTCATTGATTCAGTGA,4.62,4.79,4.43,1.26,5.49,3.52,1.6,3.62
TCTTGTAGATCAACAGGAGGTTAAGAACGATCGA,0.615,0.992,0.377,0.686,0.967,0.923,-0.518,-0.0634
CCTAGTTGGTCATGGTCACACACGCTATAGGTAC,1.56,1.06,1.54,0.565,0.699,0.458,0.619,0.905

Sequence,PBM binding z-score [1],PBM binding z-score [2],PBM binding z-score [3],PBM binding z-score [4],PBM binding z-score [5],PBM binding z-score [6],PBM binding z-score [7],PBM binding z-score [8]
ATCGAAAGGTCGACGAGGTGACTATACACCGTTT,3.13,4.44,4.48,1.17,5.08,3.95,1.27,1.11
GCGACTGGGGCAAAGCAGGTAACCATAAGGTTGG,0.207,0.0978,0.448,-0.914,0.117,2.89,-0.129,-0.329
GCTGCTAGGTCAACTGATGTTCAGCTAAAGCTCG,3.45,4.37,5.51,1.81,2.95,2.89,1.02,0.0528
GGAACGAGGGCAAGATGATAGCAGAGTTTGATGG,1.21,1.2,1.78,1.52,0.962,0.971,-0.0312,1.08
CGAACTAGGTCATTGACAGGACGGTGAATAGTAA,2.33,4.09,4.33,2.13,2.59,2.58,0.313,0.872
ACTAGCATGCCAAGGGTCACTCAAGATTAGTCCG,3.83,3.77,3.69,0.719,3.91,2.75,0.299,1.64
ACTAGCAGGCCAAGGGTCCCTCAAGATTAGTCCG,0.0685,-0.0773,-0.0696,-0.495,-0.0168,-0.255,-0.726,-0.484
AGAACGAGGGCACGCTGAGTTGATAGAAGAGTAG,1.17,1.97,2.31,1.83,1.29,1.91,-0.0196,1.72
TTACCAAGGTGAGAGGTCGTTGATGCACGCCTTG,1.97,2.58,1.3,0.404,3.24,2.6,1.11,1.66
GATACAGGGTCAAGGCCGGAGTACGCGTATTGAT,3.43,5.35,5.4,2.23,5.79,3.46,1.03,1.78
TCTTGTATATCAACAGGAGGTTAAGAAAGATCGA,0.861,0.722,0.592,0.943,1.25,1.18,0.039,0.491
CCAGACAGGTGGAAGGTAACTCAGTCTGGTACGC,0.0116,-0.129,-0.15,-0.527,0.236,-0.18,-0.144,-0.0329
TCTTGTAGATCATCAGGAGGTTAAGAAAGATCGA,0.484,0.857,0.389,0.372,1.01,0.897,-0.482,-0.126
TCATATAGGTAAACTGGTGAAAGTCCGTAAGTTA,0.366,0.0786,-0.0648,1.19,0.361,0.34,0.281,0.358
CCTATTAGTTGACCATAAGGGCACCCGAAGCTCG,1.86,1.16,1.04,0.326,0.908,2.02,1.61,1.39
AGAATGAGGTTCCCAAAGATCAGGGAAACGCTTG,-0.864,0.141,0.123,-0.649,0.474,0.218,-0.623,-0.39
CTCGAAAGGTCGGTTGAGGTGAGTGTACGGATAA,2.49,2.68,2.86,0.363,2.49,5.02,1.78,1.29
CCTACTGGGCCAAAAAAGTCATTGATGCCGATAA,-0.0259,-0.155,0.0325,-0.134,-0.184,-0.184,-0.612,-0.687
